Bioassay records as filed in PubChem BioAssay.
TDP1 block: qHTS Assay for Inhibitors of Tyrosyl-DNA Phosphodiesterase (TDP1); Potency, µM (highest dose often 130 µM), actives largely listed as inhibitors; recombinant TDP1, AlphaScreen DNA substrate cleavage; Tyrosyl-DNA phosphodiesterase 1 (Homo sapiens), Q9NUW8; AID 485290, 2010; actives 0.28% (n = 350,000); also: nearly all actives have a fitted effect of over 40% in size
Target sequence (Q9NUW8 whole entry, looked up): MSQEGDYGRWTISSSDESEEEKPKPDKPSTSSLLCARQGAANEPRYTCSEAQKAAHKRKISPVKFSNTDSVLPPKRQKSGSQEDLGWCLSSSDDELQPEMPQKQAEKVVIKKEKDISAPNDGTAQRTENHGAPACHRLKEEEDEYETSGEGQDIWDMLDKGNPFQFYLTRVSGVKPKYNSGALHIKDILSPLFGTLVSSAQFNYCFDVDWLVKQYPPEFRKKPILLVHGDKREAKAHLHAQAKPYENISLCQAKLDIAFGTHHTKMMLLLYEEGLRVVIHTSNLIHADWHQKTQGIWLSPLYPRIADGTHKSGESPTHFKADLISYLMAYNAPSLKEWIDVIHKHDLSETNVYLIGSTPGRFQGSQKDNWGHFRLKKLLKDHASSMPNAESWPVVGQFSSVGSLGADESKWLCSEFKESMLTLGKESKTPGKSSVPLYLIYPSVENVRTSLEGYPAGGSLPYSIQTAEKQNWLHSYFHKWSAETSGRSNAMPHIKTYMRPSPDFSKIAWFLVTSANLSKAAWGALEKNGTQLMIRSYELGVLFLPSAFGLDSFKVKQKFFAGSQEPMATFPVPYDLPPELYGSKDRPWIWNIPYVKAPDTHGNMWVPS
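Signal: AlphaScreen proximity between streptavidin donor and anti-FITC acceptor beads on intact substrate. Reaction: Tdp1 1 nM, substrate 15 nM final, 5 min RT after 15 min compound preincubation.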
HepG2 tox: qHTS for Inhibitors of TGF-b: Cytotox Counterscreen; HepG2 CAGA-GFP viability, ATP luminescence, 18 h; Potency, µM (series often up to 46.1 µM), actives largely listed as cytotoxic; actives 0.76% (n = 410,000); AID 588856, 2011
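HepG2 CAGA-GFP cells (1000/well, DMEM with 1% FBS) received compound, then TGF-beta at 500 pg/mL final, and were incubated 18 hours at 37 degrees C. Viability was read by CellTiter-Glo luminescence. Media-only wells were set as complete cell-killing and DMSO as no toxicity.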
DT40 TDP1 CPT: qHTS for Inhibitors of human tyrosyl-DNA phosphodiesterase 1 (TDP1): qHTS in cells in presence of CPT; chicken DT40 Tdp1-/-;hTDP1 cells + 20 nM CPT, ATP luminescence, 48 h; Potency, µM (series often up to 46.2 µM), usual class: inhibitors; actives 12% (n = 420,000); AID 686979, 2013; also: nearly all actives have a fitted effect of over 55% in size
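Cell growth measured by CellTiter-Glo luminescence after a minimum 48 h, 37 C compound exposure with 20 nM CPT in Tdp1-knockout DT40 cells stably expressing hTDP1, seeded 400/well; qHTS titration format.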
DT40 TDP1 no CPT: qHTS for Inhibitors of human tyrosyl-DNA phosphodiesterase 1 (TDP1): qHTS in cells in absence of CPT | DT40 Tdp1-/- hTDP1 cells, no CPT, ATP luminescence, 48 h | Potency, µM (titrated, usually from 46.2 µM), hits mostly inhibitors | actives 15% (n = 420,000) | AID 686978, 2013; also: nearly all actives have a fitted effect of over 55% in size
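Growth kinetics read by CellTiter-Glo luminescence after ≥48 hr at 37 °C. Cells: DT40 Tdp1-/- stably carrying human TDP1, 400 per well, compound exposure in the absence of CPT (DMSO vehicle).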
IL-1B inflam inh: qHTS for Inhibitors of Inflammasome Signaling: IL-1-beta AlphaLISA Primary Screen | THP-1 LPS/ATP IL-1B secretion, AlphaLISA, 16 h; stronger effect = lower value | activity change, % at 57.5 µM | actives 4.7% (n = 360,000) | AID 743279, 2014; in the data active = activity change below about -50%; inconclusive = mostly about -30% to -49%
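Secreted IL-1B measured by AlphaLISA bead assay after 16 h compound exposure of THP-1 cells; compounds (final up to 57.5 uM) added 1 h before LPS (250 ng/mL) and ATP (1.25 mM) stimulation; lower signal means less secretion.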
TGFb inhibitor: qHTS for Inhibitors of TGF-b; actives 1.2% (n = 410,000); AID 588855, 2011; Potency, µM (titrated, usually from 46.1 µM), usual class: inhibitors; HepG2 CAGA-GFP TGF-b/SMAD3 reporter, GFP fluorescence, 18 h; TGF-beta stimulated, 500 pg/mL final; also: nearly all actives have a fitted effect of over 65% in size
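Smad-responsive CAGA-GFP expression was quantified in HEPG2 cells exposed to compounds and 500 pg/mL final TGF-beta for 18 h at 37 degrees C; unstimulated wells defined full inhibition.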
A number is an active result; n = inactive; u = inconclusive; x = no result shown. This is a sample that favours compounds with a hit; in the whole collection about 18% have one here. Unless noted, calls follow the shape of the dose curve; as a rule, active = well fitted curve in the direction sought with a large enough effect; inconclusive = small, poorly fitted or top-dose-only effect, or another doubt; inactive = no such curve, though single readings can be large; an effect the other way counts as inactive or inconclusive.

SMILES	TDP1 block	HepG2 tox	DT40 TDP1 CPT	DT40 TDP1 no CPT	IL-1B inflam inh	TGFb inhibitor
COc1ccccc1[C@@]1(C)ON(c2ccccc2C(F)(F)F)C1=O	n	n	u	u	-94	u
CCCCN=C(Nc1ccc(Cl)cc1)c1cccnc1	n	n	n	n	n	n
O=C(CC(CC(=O)c1ccc(Br)cc1)c1cccnc1)c1ccc(Br)cc1	x	n	14.6µM	14.6µM	n	n
C=CCNC(=O)CSc1nc2sc3c(c2c(=O)n1CCC)CCC3	n	n	u	14.6µM	n	n
O=C(CCCN1C(=O)/C(=C/c2cccc(Br)c2)SC1=S)Nc1cccnc1	n	n	u	16µM	-90	u
COCCCNC(=O)c1ccc2c(c1)N(Cc1ccccc1F)C(=O)c1ccccc1S2=O (stereo not drawn)	n	n	n	n	x	n
O=C(Nc1ccccc1)Nc1nnc([C@H]2C[C@H](O)[C@@H](CO)O2)s1	x	n	n	n	n	n
CCOC(=O)c1c(NC(=O)CN(CC)CC)sc2c1CCN(C(=O)OCC)C2	n	n	u	25.9µM	u	u
O=C(CO/N=C/c1ccc(OC(F)F)cc1)NC1CCCCCC1	n	n	u	u	-57	n
CSC(=S)N/N=C/c1ccc(N(C)C)cc1	n	n	4.6µM	5.2µM	n	n
O=C(NCc1cccc(Br)c1)c1ccc(NC(=O)N2CCCCc3ccccc32)cc1	n	n	n	u	x	n
CCCCc1ccc(NS(=O)(=O)c2ccc(N3CCCCS3(=O)=O)cc2)cc1	n	n	u	u	x	u
Clc1ccc(-c2nnnn2-c2ccc(Cl)cc2)cc1	x	n	n	n	n	n
O=C(NNc1c2ccccc2nc2ccccc12)c1ccc(O)cc1O	n	n	u	16µM	-51	u
Cc1cc(C)c(S(=O)(=O)N2CCOC2CNC(=O)C(=O)NCCc2c[nH]c3ccccc23)c(C)c1 (stereo not drawn)	n	n	25.9µM	18.4µM	n	n
O=C(c1ccc2c(c1)N(Cc1ccccc1F)C(=O)c1ccccc1S2(=O)=O)N1CCCCCC1	n	n	u	u	x	n
COc1ccc2[nH]c(S(=O)Cc3ncc(C)c(OC)c3C)nc2c1 (stereo not drawn)	x	n	u	16.4µM	n	n
CCOC(=O)c1cc(C#N)c(SC(C(=O)N2CCCCC2)c2ccccc2)nc1C (stereo not drawn)	x	n	u	10µM	x	n
O=C1c2ccc([N+](=O)[O-])cc2S(=O)(=O)N1Cc1ccccc1	x	n	n	n	-94	n
Cc1cc(NC(=O)c2ccccc2F)n(-c2nc3ccccc3[nH]2)n1	n	n	u	u	n	n
CCOC(=O)c1c(NC(=O)c2cc(CC)on2)sc(C)c1C	n	n	n	n	x	n
N#Cc1cccc(NC(=O)CNc2cccc(S(=O)(=O)N3CCCCC3)c2)c1	x	n	u	u	n	n
COc1ccc(OCCn2cc(C(=O)c3ccco3)c3ccccc32)cc1	n	n	21µM	26µM	x	n
Cc1ccsc1-c1nc(CSCC(=O)N2CCN(c3ccccc3)CC2)c(C)o1	n	n	14.6µM	u	n	u
COc1cccc(C2CC(=O)Nc3cc4c(cc32)OCO4)c1OC(C)C (stereo not drawn)	n	n	21µM	u	x	n
SMILES	TDP1 block	HepG2 tox	DT40 TDP1 CPT	DT40 TDP1 no CPT	IL-1B inflam inh	TGFb inhibitor
Cc1ccc(-n2cc(C(=O)c3cc(Cl)ccc3O)cc(C#N)c2=O)cc1	n	n	21µM	23µM	n	u
Cc1cccn2c(=O)c(/C=C3\SC(=S)NC3=O)c(NCCCN3CCOCC3)nc12	n	n	u	23µM	-83	n
Cc1ccc(S(=O)(=O)N2CCCNCC2)cc1	n	n	n	n	n	n
COc1cc(C(=O)NCCOc2cc(C)cc(C)c2)c(Br)c(OC)c1OC	n	n	16µM	u	n	n
CCOc1cc(C(=O)Nc2ccc3c(c2)OCO3)ccc1OC(F)F	n	n	14.6µM	11.2µM	-64.7	n
COCCNC(=O)c1ccc2c(c1)N(Cc1cccc(Cl)c1)C(=O)c1ccccc1S2=O (stereo not drawn)	n	n	u	u	x	n
C=C1C=CS(=O)(=O)N(Cc2ccccc2)C1	n	n	x	x	x	n
O=C(NCCN1CCNC1=O)c1ccc2sc([C@@H]3O[C@H](CO)[C@H](O)[C@H](O)[C@H]3O)nc2c1	x	n	n	n	n	n
CSc1ccc(/C=C2\CCn3c2nc2cc(C(=O)O)ccc2c3=O)cc1	x	n	u	u	n	n
COc1ccc(-c2ccccc2)cc1NC(=O)c1ccncc1	x	n	n	n	n	n
Cc1cccc(CNC(=O)CN2C(=O)C3CCCCN3c3ccc(C(=O)N4CCCC4)cc32)c1 (stereo not drawn)	n	n	u	u	x	n
CCc1c(C)sc2c1CCN(Cc1ccccc1C#N)C2c1ccccc1 (stereo not drawn)	n	n	9.2µM	u	x	n
CCCC[C@@H]1C=C(C(=O)O)[C@H](c2ccc(Cl)cc2)N1S(=O)(=O)c1ccc(C)cc1	n	n	n	n	n	n
Cc1ccc(C)c(-c2cc(C(=O)NCc3cccs3)c3ccccc3n2)c1	n	n	u	u	n	n
CC(C)C(=O)N1CCCC1(C)C(=O)NCc1ccc(Cl)cc1 (stereo not drawn)	x	n	n	n	n	n
COc1ccccc1/C=C/CN1CCCC(CCC(=O)NCc2ccc(F)c(F)c2)C1 (stereo not drawn)	n	n	u	u	-74	n
C/C(=N/NC(=O)c1ccncc1)c1ccccc1	x	n	n	n	n	n
COc1ccc(CN(C(=O)CSc2nnc(-c3ccccc3F)o2)c2ccc(F)cc2)cc1	n	n	18.4µM	12.6µM	n	n
CCOC(=O)c1c(C)[nH]c(CCC(=O)NCc2ccccc2Cl)c1C	n	n	u	21µM	x	n
COc1cc(/C=N/NC(=O)C(=O)NCC2CCCO2)ccc1O (stereo not drawn)	n	n	n	n	n	n
